The nature of assay [1]: qHTS assay to identify small molecule antagonists of the estrogen related receptor (ERR) signaling pathway from Tox21 library - cell viability counter screen (AID 1224834). Also: nearly all actives have a fitted effect of over 30% in size. The procedure, abridged: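 In this quantitative HTS format, ERR cells receive compounds in DMSO and are incubated for 17.5 h at 37 C. Live-cell protease activity is then detected with CellTiter-Fluor.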
(In qHTS, concentration-response curves come from the screen itself.)

Assay [2] has as its target Luciferin 4-monooxygenase (Photinus pyralis) (UniProt P08659). Description: qHTS assay to identify small molecule inhibitors of firefly luciferase (AID 1224835). Also: nearly all actives have a fitted effect of over 25% in size. Also: potency is read from the fitted curve at half-maximal effect. The procedure, abridged: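 Quantitative HTS format; KM concentrations of both substrates. Purified P. pyralis FLuc activity quantified from luminescence images.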
Assay [3] is described as follows: qHTS assay to identify small molecule agonists of the constitutive androstane receptor (CAR) signaling pathway - cell viability counter screen (AID 1224836). Also: nearly all actives have a fitted effect of over 45% in size. The procedure, abridged:
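HepG2 cells stably carrying hCAR and a CYP2B6-2.2kb reporter were plated 4 h, then given compounds at 15 concentrations plus PK11195 (final 0.75 uM). After 23 h at 37 C, viability was read by CellTiter-Fluor fluorescence.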

A short description of assay [4]: qHTS assay to identify small molecule antagonists of the constitutive androstane receptor (CAR) signaling pathway - cell viability counter screen (AID 1224837). Also: nearly all actives have a fitted effect of over 45% in size. The procedure, abridged:
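In quantitative HTS format, compounds at 15 concentrations were applied to HepG2 cells double-transfected with hCAR and CYP2B6-2.2kb under 50 nM CITCO stimulation; live-cell protease activity was read after 23 hr via CellTiter-Fluor.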

The target of assay [5] is Nuclear receptor subfamily 1 group I member 3 (Homo sapiens) (UniProt Q14994). Kind of assay: qHTS assay to identify small molecule antagonists of the constitutive androstane receptor (CAR) signaling pathway (AID 1224838). Also: nearly all actives have a fitted effect of over 40% in size. In outline: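 CITCO-stimulated (50 nM final) HepG2 cells stably transfected with hCAR and CYP2B6-2.2kb luciferase were exposed to compounds at 15 concentrations for 24 h at 37 C/5% CO2. A luciferase reagent was added and luminescence recorded after 30 min.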
Nuclear receptor subfamily 1 group I member 3 (Homo sapiens), sequence (Q14994 whole entry, looked up): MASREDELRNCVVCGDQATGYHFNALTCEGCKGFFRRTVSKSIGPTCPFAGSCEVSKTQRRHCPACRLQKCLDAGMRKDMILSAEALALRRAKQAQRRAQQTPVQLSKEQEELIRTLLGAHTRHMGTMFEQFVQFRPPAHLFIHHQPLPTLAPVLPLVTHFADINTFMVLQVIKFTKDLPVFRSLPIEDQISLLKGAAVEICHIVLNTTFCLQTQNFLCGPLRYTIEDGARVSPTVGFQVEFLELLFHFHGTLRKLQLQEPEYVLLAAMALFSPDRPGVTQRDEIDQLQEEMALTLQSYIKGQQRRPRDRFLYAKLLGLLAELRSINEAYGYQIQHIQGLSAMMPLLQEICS

The target is the same in assay [6]. Description: qHTS assay to identify small molecule agonists of the constitutive androstane receptor (CAR) signaling pathway (AID 1224839). Also: nearly all actives have a fitted effect of over 15% in size. Also: potency is read from the fitted curve at half-maximal effect.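 As to activation: HepG2 cells stably carrying human CAR and a CYP2B6 luciferase reporter.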 The procedure, abridged:
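HepG2 cells stably expressing hCAR and a CYP2B6-2.2kb luciferase reporter were treated with compounds at 15 concentrations plus 0.75 uM PK11195 (final) for 24 h at 37 C; luminescence was read after ONE-Glo addition.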

Assay [7] is described as follows: qHTS assay to identify small molecule antagonists of the estrogen related receptor signaling pathway with the pleiotropic PPARgamma coactivator (PGC) from Tox21 10K library - cell viability counter screen (AID 1224840; active = well fitted cell-killing curve with a large enough effect in the repeat runs, not every such curve was filed as active; also: nearly all actives have a fitted effect of over 40% in size). In outline:
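Viability counter screen, PGC/ERR cells: 17.5 h compound exposure at 37 C, CellTiter-Fluor fluorescence endpoint.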

Assay [8] can be described thus: qHTS assay to identify small molecule antagonists of the estrogen related receptor signaling pathway with the pleiotropic PPARgamma coactivator (PGC) from Tox21 10K library (AID 1224841; call rule not given here; also: actives are mostly falling curves and most rising ones were filed inactive; nearly all actives have a fitted effect of over 50% in size; also: potency is read from the fitted curve at half-maximal effect). In outline: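 In the PGC/ERR line, DMSO solutions of test chemicals are pin-delivered to 2,000 cells/well six hours after dispensing. Following eighteen hours' incubation, One-Glo reagent is added and luminescence recorded.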

Assay [9] in a line: qHTS assay to identify small molecule agonists of the estrogen related receptor signaling pathway with the pleiotropic PPARgamma coactivator (PGC) from Tox21 10K library (AID 1224842). Also: nearly all actives have a fitted effect of over 15% in size. The procedure, abridged:
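PGC/ERR reporter cells (NTP line) were seeded 2,000 per well, rested 6 h at 37 C/5% CO2, then pin-dosed with compounds in DMSO for 18 h at 37 C; luciferase read by One-Glo luminescence after 30 min at room temperature.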

Assay [10] can be described thus: qHTS assay to identify small molecule agonists of H2AX (AID 1224845; active = well fitted activation curve with a large enough effect in the signal ratio in the repeat runs, not every such curve was filed as active; the % refers to the signal ratio). The procedure, abridged:
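Wild-type CHO-K1 cells plated overnight, then exposed 3 hr at 37C to compounds at 15 concentrations (0.76% DMSO). Lysed, then HTRF anti-pH2AX(S139)-cryptate/anti-H2AX-d2 detection after 24 hr at room temperature; emissions 665 and 620 nm.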

Assay [11] in a line: qHTS assay to identify small molecule agonists of the hypoxia (HIF-1) signaling pathway (AID 1224846; active = well fitted activation curve with a large enough effect in the signal ratio in the repeat runs, not every such curve was filed as active; the % refers to the signal ratio). In outline: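 In ME-180 cells bearing an HRE-bla construct, 17 h treatment with DMSO-dissolved compounds at 37C was followed by CCF4-AM loading to quantify reporter induction.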
The nature of assay [12]: qHTS assay to identify small molecule agonists of H2AX - cell viability counter screen (AID 1224847; calls by dose curve; also: top concentration of the series differs between compounds; nearly all actives have a fitted effect of over 30% in size). In outline:
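Wild-type CHO-K1 cells (10% FBS medium) were plated overnight at 37C, exposed to compounds at 15 concentrations for 3 hr at 37C (0.76% DMSO final), and viability was read as CellTiter-Glo luminescence after 30 min at room temperature.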

A short description of assay [13]: qHTS assay to identify small molecule antagonists of the estrogen related receptor (ERR) signaling pathway from Tox21 library (AID 1224848). Also: nearly all actives have a fitted effect of over 50% in size. Also: potency is read from the fitted curve at half-maximal effect. The procedure, abridged:
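First, 2,000 ERR cells per well were plated and held 6 h at 37 C/5% CO2. Next, compounds in DMSO were pinned in and left 18 h at 37 C. Finally, ONE-Glo was added and luminescence read after 30 min at room temperature.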

Assay [14] is described as follows: qHTS assay to identify small molecule agonists of the estrogen related receptor (ERR) signaling pathway from Tox21 library (AID 1224849; calls by dose curve; also: nearly all actives have a fitted effect of over 15% in size). Conditions: ERR reporter cell line, ONE-Glo luciferase, 18 h. The procedure, abridged: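 Reporter cells (ERR, NTP source) treated with Tox21 10K compounds 18 h, 37 C. Readout: ONE-Glo luminescence, 30 min RT.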
Assay [15] in a line: qHTS RealTime-Glo MT Cell Viability Assay in HepG2 cells - 24 hour (AID 1224867). Also: nearly all actives have a fitted effect of over 50% in size. The procedure, abridged: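 Compound treatment began 5 h after plating HepG2 cells (600/well) with NanoLuc luciferase and prosubstrate. Plates stayed at 37 C for 40 h; luminescence was captured at six time points, 0 h through 40 h.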
Assay [16] can be described thus: qHTS RealTime-Glo MT Cell Viability Assay in HEK293 cells - 32 hour (AID 1224868). Also: nearly all actives have a fitted effect of over 50% in size. Also: potency is read from the fitted curve at half-maximal effect. The procedure, abridged:
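Quantitative high-throughput screen of the Tox21 10K library in HEK293: cells and RealTime-Glo reagents plated together, compound added at 5 h, luminescence monitored through 40 h at 37 C.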

The nature of assay [17]: A CellTox Green Cytotoxicity Assay to monitor cytotoxicity in HEK293 cells - 0 hour (AID 1224869). Also: nearly all actives have a fitted effect of over 50% in size. In outline:
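Homogeneous no-lysis format: HEK293 cell suspension mixed with CellTox Green reagent, seeded, incubated 5 h at 37 C/5% CO2, then dosed by pintool with compound in DMSO.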

Assay [18] can be described thus: qHTS assay to identify small molecule agonists of the estrogen related receptor signaling pathway with the pleiotropic PPARgamma coactivator (PGC) (AID 1224823). The procedure, abridged: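 Luminescence from One-Glo reagent (30 min, room temperature) was read after 18 h compound treatment at 37 C of PGC/ERR cells plated 6 h beforehand; compounds delivered in DMSO by pin tool.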

Assay [19] has as its target Thyrotropin receptor (Homo sapiens) (UniProt P16473). Description: qHTS assay to identify small molecule agonists of the thyroid stimulating hormone receptor (TSHR) signaling pathway (AID 1224843; calls by dose curve; also: nearly all actives have a fitted effect of over 45% in size). In outline:
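Compounds are titrated over 15 concentrations, in triplicate, onto TSHR-HEK293 cells seeded at 800/well. Plates sit 30 min at room temperature before cAMP-d2 and anti-cAMP cryptate are added; signal is read after a further hour.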

A short description of assay [20]: qHTS assay to identify small molecule agonists of the hypoxia (HIF-1) signaling pathway - cell viability counter screen (AID 1224844; calls by dose curve; also: nearly all actives have a fitted effect of over 50% in size). In outline:
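Same wells as the HIF-1 reporter screen; ME-180 cells carrying HRE-bla, 17 hr treatment at 37C; CellTiter-Glo luminescence read after 30 min at room temperature.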

Molecules are shown by their SMILES. Where “and” joins values, the source holds several entries; their conditions need not be identical. Identical values can stand only once. Values without a mark were called inactive. Records with an inconclusive call do not appear. Calls of active or inactive are those of the source. Unless noted, calls follow the shape of the dose curve; as a rule, active = well fitted curve in the direction sought with a large enough effect in the repeat runs; inconclusive = weak or mixed curves; inactive = no such curve, though single readings can be large; an effect the other way counts as inactive or inconclusive.
% is scaled to controls: 0 for no effect and ±100 for the full control effect.

Luciferin 4-monooxygenase (Photinus pyralis), sequence (P08659 whole entry, looked up): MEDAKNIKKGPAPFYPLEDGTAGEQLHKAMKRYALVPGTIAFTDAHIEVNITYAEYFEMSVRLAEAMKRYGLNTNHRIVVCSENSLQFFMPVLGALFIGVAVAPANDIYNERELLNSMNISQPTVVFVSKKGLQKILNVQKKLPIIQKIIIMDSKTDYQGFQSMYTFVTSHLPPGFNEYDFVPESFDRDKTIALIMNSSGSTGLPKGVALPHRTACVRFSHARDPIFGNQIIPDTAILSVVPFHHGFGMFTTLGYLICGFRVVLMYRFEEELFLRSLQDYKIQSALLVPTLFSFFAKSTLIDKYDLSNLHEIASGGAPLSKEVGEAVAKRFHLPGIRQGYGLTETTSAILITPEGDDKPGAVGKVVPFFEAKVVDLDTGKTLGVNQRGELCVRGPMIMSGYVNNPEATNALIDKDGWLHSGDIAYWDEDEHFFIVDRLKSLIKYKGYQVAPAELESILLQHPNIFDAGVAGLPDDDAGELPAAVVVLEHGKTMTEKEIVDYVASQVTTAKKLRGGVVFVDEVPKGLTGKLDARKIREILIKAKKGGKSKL
Thyrotropin receptor (Homo sapiens), sequence (P16473 whole entry, looked up): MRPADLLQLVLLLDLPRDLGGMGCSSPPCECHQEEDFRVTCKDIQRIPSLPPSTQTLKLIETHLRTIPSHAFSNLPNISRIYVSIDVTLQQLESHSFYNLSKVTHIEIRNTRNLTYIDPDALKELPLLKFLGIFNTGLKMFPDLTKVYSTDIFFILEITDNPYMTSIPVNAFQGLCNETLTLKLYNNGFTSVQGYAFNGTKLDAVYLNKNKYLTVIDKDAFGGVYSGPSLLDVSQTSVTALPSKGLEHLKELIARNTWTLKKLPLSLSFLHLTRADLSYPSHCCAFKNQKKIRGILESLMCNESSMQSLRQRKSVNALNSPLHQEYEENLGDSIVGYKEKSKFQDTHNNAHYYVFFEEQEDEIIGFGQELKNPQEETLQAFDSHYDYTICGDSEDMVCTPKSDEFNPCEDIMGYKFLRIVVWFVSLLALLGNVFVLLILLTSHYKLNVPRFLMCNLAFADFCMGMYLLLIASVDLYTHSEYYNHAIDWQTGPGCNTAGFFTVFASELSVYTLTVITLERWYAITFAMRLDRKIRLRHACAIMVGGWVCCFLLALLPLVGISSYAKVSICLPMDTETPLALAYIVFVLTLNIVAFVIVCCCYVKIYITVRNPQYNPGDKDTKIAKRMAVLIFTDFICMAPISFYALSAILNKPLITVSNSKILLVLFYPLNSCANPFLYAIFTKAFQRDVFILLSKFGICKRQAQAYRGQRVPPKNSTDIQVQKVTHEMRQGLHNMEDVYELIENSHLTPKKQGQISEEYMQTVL

Turning to `CC(C)CC(C)CC(O)CC(C)C` (configuration not stated), the Potency entry in assay [1], in [2], in assay [3], in [4], in assay [5] and in assay [6] was “inactive” each time. Also, the Potency entry in [7], in assay [8], in assay [9], in assay [10], in assay [12] and in assay [13] was “inactive” throughout. The Potency result in [16] and in assay [17] was “inactive” in each case. The result in [11] and in assay [15] was inactive. In [14] (at 92.4 µM (top of the series)), the activity change, positive = activation is 3.18% and 4.59%.
`CCOC(=O)C(C)(C)Oc1ccc(Cl)cc1`: the compound was called inactive in assay [18] and in assay [15]. Moreover, the Potency result in [1], in assay [2], in [3], in assay [4], in assay [7] and in assay [8] was “inactive” throughout. In addition, the Potency result in [9], in assay [19], in assay [10], in assay [12], in [13] and in assay [16] was “inactive” in each case. For the same compound, the Potency result in assay [17] is “inactive”.
In the case of `C[C@]12CC[C@@H]3c4ccc(O)cc4C[C@@H](CCCCCCCCCS(=O)CCCC(F)(F)C(F)(F)F)[C@H]3[C@@H]1CC[C@@H]2O` (some centres not stated), the compound was called inactive in assay [18], in assay [11] and in assay [15]. Also, the Potency result in assay [2], in [3], in assay [4], in assay [5], in [6] and in [7] was “inactive” throughout. The Potency result in [9], in assay [19], in assay [20], in [10], in assay [12] and in assay [17] was “inactive” each time. Moreover, the Potency in assay [8] is 19.3 µM (active) and 6.39 µM (active); in assay [13], 6.85 µM (active) and 5.7 µM (active) and 5.96 µM (active); in [16] it was 43.6 µM (active). The activity change, positive = activation in assay [14] (at 42.5 µM (top of the series)) is -35% and -33.1%; in assay [14] (at 92.4 µM (top of the series)) it was -37.7%.
On to `COCCOCCOC`, for which the Potency entry in assay [1], in assay [2], in [3], in assay [4], in [5] and in assay [6] was “inactive” throughout. In addition, the Potency result in assay [7], in assay [19], in assay [20], in [10], in assay [12] and in assay [16] was “inactive” each time. For the same compound, in assay [17], the Potency result was “inactive”. Further, the outcome in assay [11] and in [15] was inactive.
Consider `c1ccc2[nH]c(-c3cscn3)nc2c1`, for which the Potency entry in [1], in [3], in assay [4], in [5], in [7] and in assay [19] was “inactive” each time. Besides, the Potency entry in assay [20], in assay [10], in assay [12], in [16] and in assay [17] was “inactive” in each case. Moreover, the Potency in [2] was 28.4 µM (active) and 35.6 µM (active) and 17.4 µM (active); in [6], 13.8 µM (active) and 6.11 µM (active) and 7.5 µM (active). Also, the compound was classed as inactive in assay [11] and in assay [15].
For the compound `CN(C)C=O`, the Potency entry in assay [1], in assay [2], in assay [3], in assay [4], in [5] and in [6] was “inactive” in each case. Moreover, the Potency entry in assay [7], in assay [8], in assay [9], in assay [19], in assay [10] and in assay [12] was “inactive” throughout. Also, the Potency entry in assay [13], in [16] and in [17] was “inactive” throughout. In addition, the compound was classed as inactive in [11] and in assay [15].
In the case of `O=C(O)CN(CC(=O)O)CC(=O)O`, the Potency entry in assay [1], in assay [2], in assay [3], in assay [4], in assay [5] and in assay [6] was “inactive” throughout. The Potency entry in assay [7], in assay [8], in assay [9], in assay [19], in assay [20] and in assay [10] was “inactive” each time. Moreover, the Potency result in [12], in assay [13], in [16] and in assay [17] was “inactive” throughout. Further, the call in assay [11] and in assay [15] was inactive.

For the origin of these results see PubChem BioAssay (Tox21).
